Nrf2 ARE act: Nrf2 pathway activation; Potency, µM (doses to about 46.1 µM), without a hit: at the highest dose activation, hits mostly activators; hit rate 0.31% among 410,000; AREc32 ARE-luciferase reporter (MCF7-derived line), luminescence, 24 h; note: % of control where 0% means no effect; nearly all actives have a fitted effect of over 65% in size
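For detection, Steady-Glo was added and plates sat 30 min at RT; before that, AREc32_Fluc cells grown overnight in OPTI-MEM/5% FBS had been treated with 23 nL compound for 24 hr at 37 deg C.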
Nrf2 block: Nrf2 pathway inhibition; A549 ARE-Fluc reporter, luciferase luminescence, 18-24 h; Potency, µM (top dose mostly 46 µM), for the others: at the top dose activity change, negative = inhibition, usual class: inhibitors; hit rate 2.1% among 360,000; AID 504444; note: % is set by controls: 0 for no effect and ±100 for the full control effect; nearly all actives have a fitted effect of over 60% in size
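Reporter: ARE-Fluc in A549. Exposure: 18-24 h, 37 °C, 5% CO2, 5% FBS OPTI-MEM. Readouts: fluorescent cytotoxicity (CellTiter-Fluor), then luminescent Nrf2 signal after BugLite.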
HepG2 viability: kills HepG2 cells in TGF-b inhibitor counter-screen | HepG2 CAGA-GFP viability, ATP luminescence, 18 h | Potency, µM (highest dose often 46.1 µM), for the others: at the top dose activity change, negative = cytotoxicity, most hits filed as cytotoxic | hit rate 0.76% among 410,000 | AID 588856
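HepG2 CAGA-GFP cells (1000/well, DMEM with 1% FBS) received compound, then TGF-beta at 500 pg/mL final, and were incubated 18 hours at 37 degrees C. Viability was read by CellTiter-Glo luminescence. Media-only wells were set as complete cell-killing and DMSO as no toxicity.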
TGFb SMAD3 inh: TGF-b pathway inhibition. HepG2 CAGA-GFP TGF-b/SMAD3 reporter, GFP fluorescence, 18 h; TGF-beta stimulated, 500 pg/mL final. Potency, µM (doses to about 46.1 µM), without a hit: at the highest dose activity, negative = inhibition, actives largely listed as inhibitors. hit rate 1.2% among 410,000; note: % is set by controls: 0 for no effect and ±100 for the full control effect; nearly all actives have a fitted effect of over 65% in size
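Using HEPG2 CAGA-GFP reporter cells at 1000 cells/well, we pinned test compounds, stimulated with recombinant TGF-beta (500 pg/mL final) and measured total well GFP after 18 h.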
A549 viability: kills or reduces viability of A549 cells in Nrf2 counter-screen | A549 ARE-Fluc cells, CellTiter-Fluor viability, 18-24 h | Potency, µM (highest dose often 46 µM), without a hit: top-dose activity change, negative = cytotoxicity, hits mostly inhibitors | hit rate 0.16% among 390,000; note: % is set by controls: 0 for no effect and ±100 for the full control effect
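Cytotoxicity counterscreen: CellTiter-Fluor fluorescence was measured in A549 ARE_Fluc cells after 18-24 h of compound exposure in a concentration series. The subsequent BugLite luminescent read reports ARE-luciferase activity.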
Active calls of the source: *; u = inconclusive; x = not tested or not shown; [ ] = remark or other dose. Only some compounds are listed: those with a hit (about 3.6% of all), similar ones and a draw of the others. Calls come from the whole dose curve; as a rule, active = well fitted curve in the direction sought with a large enough effect; inconclusive = small, poorly fitted or top-dose-only effect, or another doubt; inactive = no such curve, though single readings can be large; an effect the other way counts as inactive or inconclusive. Potency is the fitted concentration of half-maximal effect.

SMILES | Nrf2 ARE act | Nrf2 block | HepG2 viability | TGFb SMAD3 inh | A549 viability
COc1ccc(C(=O)Nc2ccc(N3CCCCCC3)cc2)cc1S(=O)(=O)N1CCOCC1 | -0.6% | 13µM* | -17.8% | u | -17.3%
COc1ccc(CCNC(=O)c2ccc(-c3ccc([N+](=O)[O-])cc3)o2)cc1OC | 0.6% | 25.9µM* | -31.5% | u | -2.1%
Cc1ccc(S(=O)(=O)N(C)C)cc1NC(=O)c1cncc(Br)c1 | -1.9% | 11.6µM* | -25.6% | u | -18.2%
Cc1cccc(OCC(=O)Nc2nnc(-c3ccco3)s2)c1 | 7.2% | u | 9.5% | -4.5% | 0.4%
CCN(C[C@H]1N[C@@](CC)(C(=O)OC)[C@H]2C(=O)N(Cc3ccccc3)C(=O)[C@@H]12)C(C)=O | -0.5% | 5.4% | -3.6% | 17.6% | 2.5%
CN(C)CCNc1ncnc2c1sc1nc(-c3ccccc3)c3c(c12)CCCC3 | -3.0% | -14.8% | 14.1µM* | u | -0.5%
C#CCn1c(=NC(=O)c2ccc(S(=O)(=O)N3CCc4ccccc4C3)cc2)sc2cc(S(N)(=O)=O)ccc21 | -1.6% | 3.26µM* | 2.82µM* | -7.7% | 5.17µM*
COC(=O)c1nnn(-c2ccc(Br)cc2)c1C(=O)OC | -0.7% | 8.7% | -7.6% | 2.7% | 4.1%
COc1ccc(Nc2c(-c3cccc(OC)c3)nc3nc(C)cc(C)n23)cc1 | 2.4% | x | x | x | x
O=C(Nc1ccc(N2CCCCCC2)cc1)c1cccc(S(=O)(=O)N2CCOCC2)c1 | 0.2% | 16.4µM* | 4.7% | -23.9% | -3.1%
O=C(C=Cc1ccccc1)c1cccs1 | u | 10.3% | -63.3% | 11.2µM* | 2.2%
Cc1cc(NC(=O)c2ccc(Cl)c(Cl)c2)ccc1-c1cc2ccccc2oc1=O | -0.4% | -18.2% | 11.9% | 3.2% | -1.1%
C[C@H](NC(=O)c1ccco1)C(=O)OCC(=O)N1CC(=O)Nc2ccccc21 | -0.1% | -2.1% | 2.3% | 19.5% | 0.0%
CC(=O)/C(=C/c1ccccc1)C(=O)Nc1ccccc1C | u | -9.9% | -47.9% | 12.6µM* | 11.6%
Brc1ccc2[nH]c3c(c2c1)CCC3 | -0.7% | u | 1.0% | 2.5% | 0.3%
Cc1cccc(C(=O)Nc2ccc(C(=O)/C=C/c3cccnc3)cc2)c1 | 11.5% | u | -59.8% | 1.41µM* | -0.1%
CC(=O)c1c(C)[nH]c(C(=O)OCc2cccc(Cl)c2)c1C | 8.3% | u | -22.6% | -25.1% | -0.9%
CC(C)c1ccc(/C=C/c2[nH]c(=O)[nH]c(=O)c2[N+](=O)[O-])cc1 | u | u | 15.8µM* | u | -16.0%
CCOc1ccc(-c2nc(C#N)c(N3CCN(Cc4ccccc4)CC3)o2)cc1 | 2.7% | 3.8% | -3.4% | 3.0% | 3.1%
Cc1ccc(C(=O)c2sc(Nc3ccc(F)cc3)nc2N)c(C)c1 | -2.8% | u | -74.9% | 12.6µM* | 2.1%
O=C(Nc1c(Cl)cc2c(c1Cl)Cc1cc([N+](=O)[O-])ccc1-2)C(Cl)Cl | u | -5.5% | -55.6% | 7.08µM* | -10.7%
C[C@@H]1CN([C@H](C)CO)S(=O)(=O)c2ccc(C#Cc3ccccc3)cc2O[C@@H]1CN(C)C(=O)CN(C)C | -1.7% | x | -51.2% | u | x
Cc1oc2c(c1C(=O)NCc1cccnc1)C(=O)c1ccccc1C2=O | -5.2% | 5.17µM* | 0.447µM* | 0.282µM* | 2.59µM*
O=[N+]([O-])/C(C(Cl)=C(Cl)Cl)=C(\Sc1ccccc1)N1CCCCC1 | 11.2µM* | u | -19.3% | -23.7% | 12.5%
COc1ccc(OC)c(C(C)NC(=O)C(C)Cc2ccccc2)c1 (stereo unspecified) | -1.0% | -15.7% | -7.2% | 0.4% | 3.9%
Clc1nnc(N/N=C/c2ccccc2)c2ccccc12 | u | u | -42.6% | u | -0.4%
Cc1ccc(C(=O)/C=C/c2ccc3c(c2)OCCO3)c(O)c1 | 15.5% | -1.3% | -1.0% | -27.0% | 1.9%
CN(CC(=O)Nc1cccc(F)c1)C(=O)c1cn(-c2ccccc2)nc1-c1ccc(F)cc1 | 0.0% | -22.7% | -47.5% | 22.4µM* | -0.5%
